Measurements published in the supplement of paper PMC11732987, “Enantioselective OTUD7B fragment discovery through chemoproteomics screening and high-throughput optimisation” (Communications Chemistry, 2025).

Assays:
Assay in all cases: log2 ratio of Biotin-Ahx-Ub-VS probe labelling (fragment/DMSO); higher = less target engagement (more negative = stronger competition), active = hit call of the paper (q ≤ 0.05, log2 ratio ≤ -1)
Conditions in all cases: compound concentration: 200 uM; treatment time: 3 h
[1] = molecular target: USP9X (UniProt Q93008)
In short: (§1)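 HEK293T lysate (495 µg per sample, in Tris/CHAPS/IGEPAL buffer with protease inhibitors) was exposed in triplicate for 3 h to fragment at 200 µM or to vehicle, then to Biotin-Ahx-Ub-VS at 0.5 µM final for 1 h. Labelled DUBs were enriched on NeutrAvidin, digested with LysC and trypsin, and analysed by diaPASEF LC-MS/MS. Spectronaut label-free quantities were normalised to the global median, and values are average log2 ratios of fragment over vehicle from an unpaired t-test. Only proteins with ≥2 unique peptides were used.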

[2] = molecular target: UniProt O00487
In short: as §1

[3] = molecular target: UniProt O00507
In short: as §1

[4] = molecular target: UniProt P51784
In short: as §1

[5] = molecular target: T1, UniProt Q5T2D3
T1 sequence (whole entry): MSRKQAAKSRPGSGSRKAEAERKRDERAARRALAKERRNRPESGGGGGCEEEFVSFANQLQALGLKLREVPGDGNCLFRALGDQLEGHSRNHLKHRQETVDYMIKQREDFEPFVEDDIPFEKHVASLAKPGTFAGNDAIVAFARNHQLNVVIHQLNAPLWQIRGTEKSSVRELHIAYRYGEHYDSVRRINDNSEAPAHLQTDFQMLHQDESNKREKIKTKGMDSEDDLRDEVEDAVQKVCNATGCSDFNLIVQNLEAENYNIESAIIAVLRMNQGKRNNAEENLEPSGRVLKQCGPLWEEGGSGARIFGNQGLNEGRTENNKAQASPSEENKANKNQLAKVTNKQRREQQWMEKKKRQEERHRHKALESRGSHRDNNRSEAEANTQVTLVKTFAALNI
In short: as §1

[6] = molecular target: T2, UniProt Q8TE49
T2 sequence (whole entry): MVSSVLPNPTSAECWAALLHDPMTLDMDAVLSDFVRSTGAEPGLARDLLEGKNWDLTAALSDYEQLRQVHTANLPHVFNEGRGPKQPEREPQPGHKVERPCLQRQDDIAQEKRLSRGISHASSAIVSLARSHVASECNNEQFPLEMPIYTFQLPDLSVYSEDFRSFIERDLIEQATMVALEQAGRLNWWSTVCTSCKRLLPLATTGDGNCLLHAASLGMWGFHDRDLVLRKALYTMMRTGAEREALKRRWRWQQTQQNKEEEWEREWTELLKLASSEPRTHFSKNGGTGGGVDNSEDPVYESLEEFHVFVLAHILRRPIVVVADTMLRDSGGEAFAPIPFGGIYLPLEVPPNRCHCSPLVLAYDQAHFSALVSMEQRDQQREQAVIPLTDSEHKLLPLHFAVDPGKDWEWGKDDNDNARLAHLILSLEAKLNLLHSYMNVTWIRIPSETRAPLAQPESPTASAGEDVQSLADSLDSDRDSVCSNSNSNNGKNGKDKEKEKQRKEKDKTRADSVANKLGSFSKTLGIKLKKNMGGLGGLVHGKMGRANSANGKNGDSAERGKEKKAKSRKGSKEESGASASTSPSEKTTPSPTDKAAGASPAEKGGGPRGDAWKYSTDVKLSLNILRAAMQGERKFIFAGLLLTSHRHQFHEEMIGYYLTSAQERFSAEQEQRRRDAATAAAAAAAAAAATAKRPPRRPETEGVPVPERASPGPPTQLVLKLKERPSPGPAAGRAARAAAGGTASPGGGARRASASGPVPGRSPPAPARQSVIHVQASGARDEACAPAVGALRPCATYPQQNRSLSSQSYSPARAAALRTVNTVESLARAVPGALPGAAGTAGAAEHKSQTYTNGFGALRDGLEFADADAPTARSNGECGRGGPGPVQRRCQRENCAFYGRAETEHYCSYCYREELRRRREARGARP
In short: as §1

[7] = molecular target: T3, UniProt Q9P2H5
T3 sequence (whole entry): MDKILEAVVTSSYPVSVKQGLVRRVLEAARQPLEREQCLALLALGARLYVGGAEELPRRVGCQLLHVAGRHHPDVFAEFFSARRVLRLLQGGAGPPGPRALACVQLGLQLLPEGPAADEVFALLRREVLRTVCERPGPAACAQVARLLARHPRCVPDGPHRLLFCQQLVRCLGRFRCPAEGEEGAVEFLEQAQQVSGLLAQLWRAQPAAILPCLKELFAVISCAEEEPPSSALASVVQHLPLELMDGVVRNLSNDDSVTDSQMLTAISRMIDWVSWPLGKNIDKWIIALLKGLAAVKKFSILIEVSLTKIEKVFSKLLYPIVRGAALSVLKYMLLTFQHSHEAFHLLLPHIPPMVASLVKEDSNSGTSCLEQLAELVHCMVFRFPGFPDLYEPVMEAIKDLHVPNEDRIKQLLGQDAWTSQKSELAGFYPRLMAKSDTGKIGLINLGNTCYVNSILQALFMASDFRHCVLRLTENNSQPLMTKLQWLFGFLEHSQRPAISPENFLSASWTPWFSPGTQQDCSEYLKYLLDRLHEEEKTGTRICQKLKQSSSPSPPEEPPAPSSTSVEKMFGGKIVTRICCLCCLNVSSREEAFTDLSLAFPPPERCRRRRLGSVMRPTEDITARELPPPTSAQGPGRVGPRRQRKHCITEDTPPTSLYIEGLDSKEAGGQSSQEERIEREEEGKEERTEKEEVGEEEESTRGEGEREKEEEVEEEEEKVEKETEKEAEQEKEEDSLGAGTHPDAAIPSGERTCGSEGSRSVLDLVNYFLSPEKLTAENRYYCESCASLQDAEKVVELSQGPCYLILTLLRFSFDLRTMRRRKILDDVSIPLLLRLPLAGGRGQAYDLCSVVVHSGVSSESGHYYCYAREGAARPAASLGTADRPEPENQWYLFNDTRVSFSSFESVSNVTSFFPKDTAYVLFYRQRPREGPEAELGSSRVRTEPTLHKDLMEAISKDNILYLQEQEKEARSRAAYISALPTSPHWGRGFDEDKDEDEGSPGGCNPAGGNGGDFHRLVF
In short: as §1

[8] = molecular target: T4, UniProt Q9UGI0
T4 sequence (whole entry): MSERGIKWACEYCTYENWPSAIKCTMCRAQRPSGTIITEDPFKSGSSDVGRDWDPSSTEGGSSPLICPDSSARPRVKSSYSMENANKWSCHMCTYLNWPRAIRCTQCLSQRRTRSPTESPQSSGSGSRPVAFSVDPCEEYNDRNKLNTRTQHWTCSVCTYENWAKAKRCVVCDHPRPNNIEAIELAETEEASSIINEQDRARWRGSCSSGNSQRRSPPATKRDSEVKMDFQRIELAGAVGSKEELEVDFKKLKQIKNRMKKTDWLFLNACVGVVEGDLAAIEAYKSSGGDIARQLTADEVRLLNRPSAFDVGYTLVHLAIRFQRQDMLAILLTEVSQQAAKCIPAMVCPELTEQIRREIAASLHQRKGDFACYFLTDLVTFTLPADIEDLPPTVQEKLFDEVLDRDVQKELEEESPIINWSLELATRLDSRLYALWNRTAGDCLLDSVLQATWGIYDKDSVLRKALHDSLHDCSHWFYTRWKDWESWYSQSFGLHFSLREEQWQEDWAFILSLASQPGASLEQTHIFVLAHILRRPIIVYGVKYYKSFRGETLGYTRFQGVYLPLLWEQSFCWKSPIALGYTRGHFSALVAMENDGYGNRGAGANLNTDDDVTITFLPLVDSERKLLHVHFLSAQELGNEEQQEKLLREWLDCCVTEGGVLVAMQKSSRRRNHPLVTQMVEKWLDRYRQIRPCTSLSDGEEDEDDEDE
In short: as §1

[9] = molecular target: T5, YOD1 (UniProt Q5VVQ6)
T5 sequence (whole entry): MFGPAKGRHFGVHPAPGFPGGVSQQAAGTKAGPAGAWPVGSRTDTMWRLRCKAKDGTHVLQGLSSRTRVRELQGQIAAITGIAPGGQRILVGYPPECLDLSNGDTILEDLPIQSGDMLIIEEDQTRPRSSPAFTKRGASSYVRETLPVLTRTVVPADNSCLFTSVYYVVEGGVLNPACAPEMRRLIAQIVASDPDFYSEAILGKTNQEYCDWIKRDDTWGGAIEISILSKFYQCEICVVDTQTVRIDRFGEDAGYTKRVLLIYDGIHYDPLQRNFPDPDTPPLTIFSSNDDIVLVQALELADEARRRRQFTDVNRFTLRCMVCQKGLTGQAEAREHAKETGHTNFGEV
In short: as §1

Measured: log2 ratio of Biotin-Ahx-Ub-VS probe labelling

USP9X, sequence (Q93008 whole entry, the tested form may be a part): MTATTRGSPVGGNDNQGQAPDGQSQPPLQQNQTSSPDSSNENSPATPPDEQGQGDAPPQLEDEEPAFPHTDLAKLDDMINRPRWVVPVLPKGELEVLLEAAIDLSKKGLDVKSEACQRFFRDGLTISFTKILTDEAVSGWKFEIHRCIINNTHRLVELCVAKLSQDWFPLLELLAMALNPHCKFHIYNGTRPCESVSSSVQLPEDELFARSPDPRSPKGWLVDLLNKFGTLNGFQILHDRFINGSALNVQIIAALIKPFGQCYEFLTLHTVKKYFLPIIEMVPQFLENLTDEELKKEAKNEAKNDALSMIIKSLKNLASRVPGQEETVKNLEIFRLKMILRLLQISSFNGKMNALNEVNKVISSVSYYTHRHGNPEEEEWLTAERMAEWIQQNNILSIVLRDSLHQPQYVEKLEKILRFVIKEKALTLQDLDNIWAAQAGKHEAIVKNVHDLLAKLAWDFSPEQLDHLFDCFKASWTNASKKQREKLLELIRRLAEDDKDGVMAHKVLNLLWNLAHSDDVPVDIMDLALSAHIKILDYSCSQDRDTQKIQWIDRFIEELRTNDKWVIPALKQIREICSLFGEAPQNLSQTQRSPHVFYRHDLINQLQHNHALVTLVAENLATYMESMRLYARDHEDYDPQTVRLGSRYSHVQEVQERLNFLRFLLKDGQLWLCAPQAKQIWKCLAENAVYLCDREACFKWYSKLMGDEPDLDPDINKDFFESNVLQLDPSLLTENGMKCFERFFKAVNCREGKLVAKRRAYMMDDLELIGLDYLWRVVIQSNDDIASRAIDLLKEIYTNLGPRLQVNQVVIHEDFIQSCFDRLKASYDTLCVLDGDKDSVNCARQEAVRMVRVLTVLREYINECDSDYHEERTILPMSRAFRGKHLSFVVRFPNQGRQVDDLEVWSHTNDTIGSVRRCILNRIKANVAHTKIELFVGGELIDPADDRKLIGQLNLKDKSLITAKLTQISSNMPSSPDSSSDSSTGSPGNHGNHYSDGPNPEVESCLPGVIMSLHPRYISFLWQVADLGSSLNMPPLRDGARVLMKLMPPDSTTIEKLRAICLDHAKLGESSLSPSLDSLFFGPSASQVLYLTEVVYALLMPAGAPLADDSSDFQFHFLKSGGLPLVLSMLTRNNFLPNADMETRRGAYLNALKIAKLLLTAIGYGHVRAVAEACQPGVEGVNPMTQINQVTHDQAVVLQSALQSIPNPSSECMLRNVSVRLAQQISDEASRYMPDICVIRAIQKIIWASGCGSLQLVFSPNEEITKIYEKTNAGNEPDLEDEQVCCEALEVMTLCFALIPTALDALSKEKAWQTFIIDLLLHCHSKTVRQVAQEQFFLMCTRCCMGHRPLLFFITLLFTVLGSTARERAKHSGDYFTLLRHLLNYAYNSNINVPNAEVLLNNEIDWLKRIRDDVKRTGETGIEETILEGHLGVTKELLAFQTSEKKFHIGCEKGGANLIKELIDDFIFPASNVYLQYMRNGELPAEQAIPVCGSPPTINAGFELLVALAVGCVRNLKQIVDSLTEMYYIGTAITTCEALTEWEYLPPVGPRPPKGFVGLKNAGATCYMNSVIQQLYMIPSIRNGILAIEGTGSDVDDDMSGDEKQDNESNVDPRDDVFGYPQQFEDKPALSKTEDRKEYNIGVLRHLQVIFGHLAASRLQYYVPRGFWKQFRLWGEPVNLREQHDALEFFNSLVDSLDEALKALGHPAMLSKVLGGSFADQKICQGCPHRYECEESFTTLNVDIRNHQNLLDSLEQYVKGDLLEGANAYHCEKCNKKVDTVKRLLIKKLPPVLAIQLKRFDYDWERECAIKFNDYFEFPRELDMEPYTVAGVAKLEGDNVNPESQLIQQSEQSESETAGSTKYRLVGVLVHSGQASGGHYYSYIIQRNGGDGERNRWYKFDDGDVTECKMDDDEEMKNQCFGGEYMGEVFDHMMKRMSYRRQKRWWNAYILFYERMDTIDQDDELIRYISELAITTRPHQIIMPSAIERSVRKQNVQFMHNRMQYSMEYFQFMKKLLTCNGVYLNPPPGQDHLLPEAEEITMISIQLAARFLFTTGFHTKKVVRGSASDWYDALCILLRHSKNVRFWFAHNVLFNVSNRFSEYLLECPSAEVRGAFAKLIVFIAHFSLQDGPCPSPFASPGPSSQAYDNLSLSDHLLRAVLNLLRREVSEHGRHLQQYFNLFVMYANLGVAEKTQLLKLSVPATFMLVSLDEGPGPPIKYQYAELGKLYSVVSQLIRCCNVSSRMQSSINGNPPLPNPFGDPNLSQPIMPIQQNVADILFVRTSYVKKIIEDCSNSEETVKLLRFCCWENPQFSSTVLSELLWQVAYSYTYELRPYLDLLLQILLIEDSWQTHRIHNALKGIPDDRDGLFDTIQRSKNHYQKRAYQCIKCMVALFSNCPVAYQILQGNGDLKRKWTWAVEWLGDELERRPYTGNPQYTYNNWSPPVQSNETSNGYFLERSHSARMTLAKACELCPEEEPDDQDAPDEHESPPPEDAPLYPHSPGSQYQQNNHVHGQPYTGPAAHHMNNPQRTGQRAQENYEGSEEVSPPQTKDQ
UniProt P51784, sequence (P51784 whole entry): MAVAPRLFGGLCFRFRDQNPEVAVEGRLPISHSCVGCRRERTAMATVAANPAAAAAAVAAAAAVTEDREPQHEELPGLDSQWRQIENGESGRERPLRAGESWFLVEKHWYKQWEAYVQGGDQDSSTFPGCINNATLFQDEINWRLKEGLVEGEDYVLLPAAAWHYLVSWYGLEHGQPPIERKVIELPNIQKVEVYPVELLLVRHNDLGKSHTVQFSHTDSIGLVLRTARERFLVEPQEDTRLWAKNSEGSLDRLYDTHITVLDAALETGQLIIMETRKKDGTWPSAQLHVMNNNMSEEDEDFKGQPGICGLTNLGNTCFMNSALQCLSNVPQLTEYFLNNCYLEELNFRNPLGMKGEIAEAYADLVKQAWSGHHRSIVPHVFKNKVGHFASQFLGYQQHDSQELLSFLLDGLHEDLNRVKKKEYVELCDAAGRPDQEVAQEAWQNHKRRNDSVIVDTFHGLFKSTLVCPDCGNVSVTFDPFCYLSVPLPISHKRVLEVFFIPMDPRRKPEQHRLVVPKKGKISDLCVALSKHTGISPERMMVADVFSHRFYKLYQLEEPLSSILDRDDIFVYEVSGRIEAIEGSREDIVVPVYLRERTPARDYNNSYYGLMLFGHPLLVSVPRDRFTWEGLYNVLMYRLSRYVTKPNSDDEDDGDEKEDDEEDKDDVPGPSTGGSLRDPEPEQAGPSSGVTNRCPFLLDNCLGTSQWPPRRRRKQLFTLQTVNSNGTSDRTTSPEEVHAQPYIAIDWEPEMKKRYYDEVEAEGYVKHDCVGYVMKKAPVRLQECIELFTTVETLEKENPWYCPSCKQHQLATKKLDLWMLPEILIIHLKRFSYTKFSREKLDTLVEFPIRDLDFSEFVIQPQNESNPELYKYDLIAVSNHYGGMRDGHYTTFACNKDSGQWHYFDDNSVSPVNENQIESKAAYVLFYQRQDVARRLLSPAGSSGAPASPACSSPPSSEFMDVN
UniProt O00487, sequence (O00487 whole entry): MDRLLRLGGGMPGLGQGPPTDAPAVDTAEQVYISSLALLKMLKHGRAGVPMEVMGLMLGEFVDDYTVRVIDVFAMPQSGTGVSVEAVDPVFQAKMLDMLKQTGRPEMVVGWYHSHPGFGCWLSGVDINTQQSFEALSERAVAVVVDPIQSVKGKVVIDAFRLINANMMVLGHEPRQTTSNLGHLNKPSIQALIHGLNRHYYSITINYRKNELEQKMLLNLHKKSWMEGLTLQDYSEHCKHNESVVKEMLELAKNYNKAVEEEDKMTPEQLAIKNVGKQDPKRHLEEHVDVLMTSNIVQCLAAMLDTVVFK

Cc1cccc(C)c1NC(=O)CCl
inactive: [1] -0.187 | [2] -0.00227 | [3] -0.138 | [4] -0.081 | [5] -0.377 | [6] -0.358 | [7] -0.0602 | [8] -0.323 | [9] -0.344
